Data on 40 molecules can be found in the supplement of paper PMC10732440.

± gives the standard deviation of the averaged measurements.

The test relates to Caenorhabditis elegans N2 infected with Nematocida parisii ERTm1. Nature of the test: progeny production relative to DMSO uninfected control; higher = more progeny despite microsporidia infection (inhibition of infection with low host toxicity). To be noted: infection time 6 days; 100 µM. Summed up: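 Progeny production is reported as a percentage of spore-free vehicle wells and averaged across replicates. It was measured after bleach-synchronised wild-type C. elegans L1 larvae (100 per well) spent 6 days shaking at 21°C in K-medium with E. coli OP50, 15,000 N. parisii spores/μL and compound at 100 μM or 40 μM in 1% DMSO. Counting used Rose Bengal staining, flatbed scanning and WorMachine, and each compound and dose was tested three times.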
In turn, `CCc1cc(Nc2cc(=O)n(CCN3CCN(C(=O)c4ccccc4)CC3)c(=O)[nH]2)ccc1C` gave a progeny production of 21 ± 12%.
For `N#C/C(=C1/SC[C@H](c2ccc(Cl)cc2Cl)S1)n1ccnc1` the value was 4.59 ± 2.5%; for `COC(=O)Nc1nc2cc([S+]([O-])c3ccccc3)ccc2[nH]1` (stereo not given), 23 ± 20%; for `COc1cc(Cc2cnc(N)nc2N)cc(OC)c1OC`, 16.3 ± 11%.
In turn, `CC(C)Cn1c(=O)n(C)c(=O)c2c(-c3cncn3C)n(Cc3cccc4ccccc34)nc21` returned a progeny production of 6.12 ± 1.8%.
`O=C1[C@H](CC[C@H](O)c2ccc(F)cc2)[C@@H](c2ccc(O)cc2)N1c1ccc(F)cc1` gave a progeny production of 21 ± 14%.
`O=c1cc(Nc2ccc3ccccc3c2)[nH]c(=O)[nH]1` yielded a progeny production of 8.48 ± 9.1%.
`N#CCN1C(=O)COc2cc(F)c(N3C(=O)c4ccccc4C3=O)cc21` returned a progeny production of 15.2 ± 12%.
For `O=C(CC1Sc2ncnn2C1=O)Nc1ccc(Br)cc1` (stereo not given) the value was 21.6 ± 10%; for `CCC[C@H](NC(=O)[C@@H]1[C@H]2CCC[C@H]2CN1C(=O)[C@@H](NC(=O)[C@@H](NC(=O)c1cnccn1)C1CCCCC1)C(C)(C)C)C(=O)C(=O)NC1CC1`, 10.3 ± 1.3%.
The figure for `COc1ccc(NC(=O)CC2Sc3ncnn3C2=O)cc1` (stereo not given) is 14.8 ± 8.1%.
Turning to `O=P(O)(O)C(CCCc1cccc(Oc2ccccc2)c1)S(=O)(=O)O` (stereo not given), the progeny production stood at 8.22 ± 4.1%.
The figure for `CC(C)(C)NC(=O)N[C@H](C(=O)N1C[C@H]2[C@@H]([C@H]1C(=O)NC(CC1CCC1)C(=O)C(N)=O)C2(C)C)C(C)(C)C` (stereo not given in full) is 7.69 ± 4.1%.
The figure for `CCOc1ccc(/C=N/NC(=O)C2CC2c2ccc(C(C)(C)C)cc2)cc1OCC` (stereo not given) is 12 ± 7.9%; for `CCCCCCCc1[nH]c2ccccc2c(=O)c1O` it is 21.2 ± 19%.
The figure for `COc1ccc2c(c1OC)C(=O)OC2C1c2c(cc3c(c2OC)OCO3)CCN1C` (stereo not given) is 14.7 ± 9.2%; for `CC(=O)NC[C@H]1CN(c2ccc(N3CCSCC3)c(F)c2)C(=O)O1` it is 10.4 ± 6.2%.
As for `Cc1ncc([N+](=O)[O-])n1CC(C)O` (stereo not given), the progeny production amounted to 7.52 ± 8.6%.
The figure for `CC(N)C12CC3CC(CC(C3)C1)C2` (stereo not given) is 6.21 ± 1.8%; for `CC(C)Nc1nc2cc(Cl)c(Cl)cc2n1[C@H]1O[C@@H](CO)[C@H](O)[C@@H]1O` it is 9.08 ± 2.1%.
Consider `COc1ccc(OCc2ccc(COc3c(Cl)cccc3Cl)cc2)c(Cl)c1`, for which the progeny production stood at 12.3 ± 5.3%.
As to `CC(C)(C)c1ccc(C(=O)NC(=O)N2CCCc3ccccc32)cc1`, the progeny production was determined as 22.1 ± 18%.
Molecule `Nc1cc(-c2nc3ccccc3[nH]2)n[nH]c1=O` showed a progeny production of 10.7 ± 4.7%.
For `O=C(NCc1ccccc1Cl)c1cnc2ccccc2n1` the value was 12.1 ± 12%.
For `CN(C)c1[nH]c(=O)ncc1F` the value was 14.8 ± 7.8%; for `CCC(C)(C)c1ccc(CC(C)CN2C[C@@H](C)O[C@@H](C)C2)cc1` (stereo not given in full), 23 ± 23%; for `CCC(C)NCC(O)Cn1c2ccc(Cl)cc2c2cc(Cl)ccc21` (stereo not given), 6.85 ± 6.4%.
`C[C@@H](NC(=O)c1cccc(-c2cnc(-c3cc4ccccc4cn3)[nH]2)c1)c1ccc(F)cc1` returned a progeny production of 8.24 ± 5.7%.
The figure for `CC[C@@H]1C(=O)OC[C@@H]1Cc1cncn1C` is 11.8 ± 11%; for `O=C(c1ccccc1)N1CCN(c2ccccc2NC(=O)C(Cl)(Cl)Cl)CC1` it is 12.7 ± 8.6%; for `O=S(=O)(Nc1ccc(O)cc1)c1cccc2cccnc12` it is 12 ± 6.6%.
The molecule `CC1(C)[C@H](C(=O)O)N2C(=O)C[C@H]2S1(=O)=O` displayed a progeny production of 10.7 ± 7.8%.
As to `Nc1ccc(-c2nc3cc(C(F)(F)F)ccc3n2C23CC4CC(CC(C4)C2)C3)cc1`, the progeny production was found to be 17 ± 6%.
The figure for `CN(C(=O)C1(c2ccc(Cl)cc2)CCC1)c1ccccc1` is 14.9 ± 2.4%.
The figure for `O=C(NCc1ncc(C(F)(F)F)cc1Cl)c1c(Cl)cccc1Cl` is 8.17 ± 5.4%; for `O=C(NC1CCCc2c1[nH]c1ccc(Cl)cc21)c1ccccn1` (stereo not given) it is 7.35 ± 5.1%; for `CC(=O)O[C@H]1C[C@@]2(C)[C@@H](C[C@@H](O)[C@H]3[C@@]4(C)CC[C@@H](O)[C@@H](C)[C@@H]4CC[C@@]32C)/C1=C(\CCC=C(C)C)C(=O)O` it is 16.9 ± 9.1%.
For `C=CCc1cc(Cc2cnc(N)nc2N)cc(OC)c1O` the value was 12.4 ± 5.1%.
As to `Cc1c(OCC(F)(F)F)ccnc1C[S+]([O-])c1nc2ccccc2[nH]1` (stereo not given), the progeny production stood at 11 ± 6.1%.
For `Nc1nc(O)c2ncn([C@@H]3O[C@H](CO)[C@@H](O)[C@H]3F)c2n1` the value was 9.71 ± 4.6%.
